Source: PubChem BioAssay (Johns Hopkins Ion Channel Center)
This is a sample that favours compounds with a hit; in the whole collection about 1.6% have one here.
KCNQ2 pot: KCNQ2 (rat) channel potentiation. O88943. CHO-K1 KCNQ2, FluxOR thallium flux fluorescence; active compounds read high. B-score at 10 µM. 0.54% of 310,000 active;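 active = fluorescence ratio B-score at least 3 SD of library B-scores, with initial fluorescence B-score within 3 of them, cut at about 5.3 in these data; same plate scores as AID 2156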;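 also: B-score of peak minus minimum over baseline fluorescence ratio after K+ and Tl+ stimulus; positive B-score means potentiation of KCNQ2 with more thallium influx and brighter signal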
Target sequence (O88943 whole entry, looked up): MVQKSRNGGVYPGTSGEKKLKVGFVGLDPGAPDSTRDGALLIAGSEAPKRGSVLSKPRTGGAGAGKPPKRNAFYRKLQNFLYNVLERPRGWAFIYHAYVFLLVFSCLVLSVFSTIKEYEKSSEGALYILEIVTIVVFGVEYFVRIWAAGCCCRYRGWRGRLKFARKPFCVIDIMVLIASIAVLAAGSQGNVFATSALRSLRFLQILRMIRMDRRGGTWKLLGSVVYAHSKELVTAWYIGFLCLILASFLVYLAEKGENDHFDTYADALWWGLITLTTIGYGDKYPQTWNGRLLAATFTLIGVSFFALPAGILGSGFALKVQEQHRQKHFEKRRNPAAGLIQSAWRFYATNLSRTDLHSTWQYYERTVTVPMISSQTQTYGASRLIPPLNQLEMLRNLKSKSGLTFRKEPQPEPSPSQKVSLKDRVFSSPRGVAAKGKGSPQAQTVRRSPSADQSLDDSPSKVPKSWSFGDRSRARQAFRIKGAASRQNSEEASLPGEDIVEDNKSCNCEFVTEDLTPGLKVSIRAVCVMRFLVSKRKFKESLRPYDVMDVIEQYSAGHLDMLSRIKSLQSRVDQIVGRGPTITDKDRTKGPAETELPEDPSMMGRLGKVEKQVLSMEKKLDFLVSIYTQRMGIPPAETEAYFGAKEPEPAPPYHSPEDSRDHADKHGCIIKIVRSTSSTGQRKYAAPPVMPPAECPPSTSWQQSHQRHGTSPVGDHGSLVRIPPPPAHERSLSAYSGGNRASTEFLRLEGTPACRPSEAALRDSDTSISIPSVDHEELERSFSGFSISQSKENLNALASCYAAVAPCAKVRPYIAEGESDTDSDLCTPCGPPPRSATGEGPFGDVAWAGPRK
KCNQ2 inh: inhibitors of rat KCNQ2 potassium channel | O88943 | CHO-K1 KCNQ2, FluxOR thallium flux, 20 min; active compounds read low | B-score at 10 µM | 1.1% of 310,000 active;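 active = fluorescence ratio B-score at most minus 3 library SDs, with starting brightness B-score within 2 library SDs, cut at about -5.5 in these data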
Kir21 conf inh: confirmation of mouse Kir2.1 potassium channel inhibitors. 41% of 2,300 active. Kir2.1-expressing cells, FluxOR thallium flux fluorescence; active compounds read low. shares compounds with KCNQ2 pot. Tl flux remaining, % of negative control (active compounds read low), % at 10 µM;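 active = Primary-screen hit whose thallium flux fell at least 3 control SD below untreated wells in both duplicates, with normal baseline fluorescence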;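 also: 0% = blank wells without stimulus and 100% = stimulated no-compound controls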
HEK293 ctr: alters thallium flux in parental HEK293 cells, Kir2.1 counter-screen | shares compounds with KCNQ2 pot | FluxOR thallium flux fluorescence; 0% = unstimulated blank wells | FluxOR signal as % of negative control (100 = no effect), % at 10 µM | 19% of 2,300 active;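 active = dye signal at least 3 control SD above or below untreated wells in both duplicates, raw fluorescence within 3, either direction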;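 also: percent is based on the flux ratio of peak minus minimum fluorescence over baseline F0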
CHO-K1 ctr: parental CHO-K1 activity in KCNQ2 potentiator counter-screen. shares compounds with KCNQ2 pot. parental CHO-K1 cells, FluxOR thallium flux fluorescence; zero = vehicle mean+3SD, 100% = vehicle-minus-blank window. activity increase over 3SD of controls, % at 10 µM. 43% of 1,200 active;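 active = signal rise of at least 3 SD above the untreated control mean, in both duplicate wells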;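 also: counter screen of KCNQ2 potentiator hits so any rise reflects channel-independent effects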
KCNQ1 pot spec: human KCNQ1 counter-target activity of KCNQ2 potentiators | CHO KCNQ1 stable, FluxOR thallium flux fluorescence; beyond 3SD, as % of vehicle-control signal | shares compounds with KCNQ2 pot | 28% of 1,200 active | activation over 3SD threshold, % at 10 µM;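 active = fluorescence ratio rise of at least 3 SD of vehicle wells above their mean, in both replicate wells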;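 also: 0% = vehicle mean plus 3 SD and 100% = vehicle minus unstimulated blank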
KCNQ2 pot confirm: confirmation of rat KCNQ2 potassium channel potentiators | shares compounds with KCNQ2 pot | CHO-KCNQ2 cells, FluxOR thallium flux fluorescence | potentiation, less the hit threshold, % at 10 µM | 68% of 1,200 active;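 active = fluorescence ratio rising 3 SD or more over the vehicle control mean in both replicates, plus primary screen hit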;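 also: peak minus minimum thallium fluorescence divided by baseline after K/Tl stimulus; 0% = vehicle mean plus 3 SD and 100% = vehicle minus unstimulated blank difference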
Kir21 spec: tests whether KCNQ2 potentiators also affect mouse Kir2.1 | shares compounds with KCNQ2 pot | HEK293 Kir2.1, FluxOR thallium flux fluorescence | activity over 3SD threshold, % at 10 µM | 2% of 1,200 active;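 active = fluorescence ratio rise of at least 3 SD above the vehicle-control mean, seen in both replicates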;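 also: 0% = vehicle mean plus 3 SD and 100% = vehicle minus no-stimulus blank window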
KCNQ2 W236L pot: potentiates the retigabine-insensitive rat KCNQ2 W236L mutant channel. AID 2558. CHO KCNQ2-W236L, automated patch clamp current. shares compounds with KCNQ2 pot. current increase over 3SD of negative controls (%), active compounds read high, % at 25 µM. 10% of 940 active;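 active = current increase at least 3 SD of the untreated controls above them in both duplicate recordings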
Active calls of the source: *; i = inactive; . = not tested or not shown.

SMILES	KCNQ2 pot	KCNQ2 inh	Kir21 conf inh	HEK293 ctr	others
COc1ccc(CNCC(O)(c2ccccc2)c2ccc(Cl)cc2)cc1 (configuration not stated)	-5.6	-5.6*	62%*	i
Cc1ccc(C23CC4CC(CC(NC(=O)NCCN(C)C)(C4)C2)C3)cc1	.	i	.	.
Cc1nc(C)c(-c2csc(Nc3ccccn3)n2)s1	5.7*	i	i	i	CHO-K1 ctr=-14;KCNQ1 pot spec=15*;KCNQ2 pot confirm=26*;Kir21 spec=-28;KCNQ2 W236L pot=40%*
CCOc1ccc(OCC(=O)N(CCC2=CCCCC2)c2c(N)n(Cc3ccccc3)c(=O)[nH]c2=O)cc1	.	i	.	.
CCCOc1ccc(OCCOCCN2CCc3ccccc3C2)cc1	0.21	i	60%*	i
C=C(C)c1cccc(C(C)(C)NC(=O)NC2CCN(Cc3ccccc3)CC2)c1	2.3	i	.	.
C=CCN(c1ccccc1)S(=O)(=O)c1cccc(C(=O)NCC2CCCO2)c1 (configuration not stated)	0.68	i	.	.
O=C(CC1CC2CCC1C2)NCc1cccs1 (configuration not stated)	5.3*	i	i	i	CHO-K1 ctr=-18;KCNQ1 pot spec=27*;KCNQ2 pot confirm=13*;Kir21 spec=-36;KCNQ2 W236L pot=i
O=C(CSc1ncn[nH]1)N1c2ccccc2Sc2ccccc21	0.42	i	.	.
CC1(C)CC(=O)C(C(C2=C(O)CC(C)(C)CC2=O)c2cccnc2)C(=O)C1 (configuration not stated)	0.16	i	.	.
O=[N+]([O-])c1cc(F)c2cccnc2c1O	3.6	i	.	.
COc1ccc(CCN(C)C(=O)Cc2ccc(-c3ccccc3)cc2)cc1OC	.	i	.	.
CCOc1ccc(C(C)NC(=O)C2CCCC2)cc1 (configuration not stated)	1.5	i	.	.
COc1cc(CN2CCCN(C)CC2)cc([N+](=O)[O-])c1O	0.02	i	.	.
O=C(Nc1ccc(F)cc1F)N1CCN(CCc2ccccc2)CC1	0.68	i	.	.
CCOc1ccc(CCNC(=O)COC(=O)c2nccnc2N)cc1OCC	.	i	.	.
CCCn1c(C(C)Nc2nc(-c3cc(Cl)c(N)c(Cl)c3)cs2)nc2cc(Cl)c(N3CCCCC3)cc21 (configuration not stated)	.	i	.	.
CCc1cc2c(=O)n(CCC(C)C)c(=S)[nH]c2s1	17*	i	i	371%*	CHO-K1 ctr=14*;KCNQ1 pot spec=-5;KCNQ2 pot confirm=57*;Kir21 spec=-5;KCNQ2 W236L pot=i
N#CC(C(=O)NC1CC1)c1nc2ccccc2nc1N1CCCC1 (configuration not stated)	.	i	.	.
CCCCC(=O)Nc1cnc(NC(=O)c2cccs2)cc1C	0.26	i	.	.
CCC(NC(=S)NCc1ccc(F)cc1)c1ccc(C(C)C)cc1 (configuration not stated)	7.2*	i	i	i	CHO-K1 ctr=78*;KCNQ1 pot spec=-13;KCNQ2 pot confirm=21*;Kir21 spec=-29;KCNQ2 W236L pot=i
CC(C)(C)c1ccc(OCCCCCCN2CCNCC2)cc1	.	i	.	.
COCc1cc(CN2CCN(C)CC2)c(O)c2ncccc12	.	i	.	.
COC(=O)CSc1[nH]c2ccc(F)cc2c1[N+](=O)[O-]	6.4*	i	i	i	CHO-K1 ctr=-10;KCNQ1 pot spec=-27;KCNQ2 pot confirm=29*;Kir21 spec=-40;KCNQ2 W236L pot=38%*
c1coc(Cn2c(SCc3nc4ccccc4[nH]3)nnc2-c2cccs2)c1	.	i	.	.
SMILES	KCNQ2 pot	KCNQ2 inh	Kir21 conf inh	HEK293 ctr	others
CCOC(=O)c1c(-c2ccc(Cl)cc2)csc1NC(=O)CNCc1ccco1	.	i	.	.
COc1ccc(CCC(=O)NCc2cccc(C(F)(F)F)c2)cc1	6.7*	i	i	i	CHO-K1 ctr=24*;KCNQ1 pot spec=-17;KCNQ2 pot confirm=-2;Kir21 spec=-33;KCNQ2 W236L pot=i
O=C(CSC1=NCCS1)NC(NC(=O)CSC1=NCCS1)c1ccccc1	0.49	i	.	.
COc1cc(CNC2CCCC2)cc(Cl)c1OCc1ccccc1Cl	.	i	31%*	i
N#Cc1c(-n2cccc2/C=N/O)sc2c1CCCC2	.	i	46%*	i
C/C=C/c1ccc(OCCCCN(C)Cc2ccccc2)c(OC)c1	.	i	22%*	i
CCc1ccc(S(=O)(=O)NCCc2csc(-c3ccccc3)n2)s1	.	i	.	.
COCCNC(=O)Cn1nc(-c2ccc(Cl)cc2)c2ccccc2c1=O	.	i	.	.
CC(=O)N1CCN(S(=O)(=O)c2cccc(C(=O)Nc3cc(C(F)(F)F)ccc3N3CCOCC3)c2)CC1	.	i	.	.
CCn1c(=O)c(-c2cc(=O)[nH][nH]2)c(O)c2ccccc21	.	i	.	.
O=C(Nc1ccccc1)N1CCc2ccccc21	.	i	.	.
Cc1ccc(C(=O)NC(=S)N(C)Cc2ccccc2)cc1	3.1	i	.	.
CCN1C(=O)[C@H]2[C@@H](c3ccc(-c4ccccc4)cc3)N3CCCC[C@@]3(C(=O)OC)[C@H]2C1=O	.	i	.	.
COc1ccccc1S(=O)(=O)Nc1cc(C)nn1-c1ccc(C)cc1	.	i	.	.
CC(OC(=O)CCc1c[nH]c2ccccc12)C(=O)c1ccccc1 (configuration not stated)	.	i	.	.
CN(C)CC1CCCCC1C1(O)c2ccccc2CSc2sccc21 (configuration not stated)	1.5	i	69%*	i
O=C(COc1cccc2ccccc12)Nc1cc(Cl)ccc1C(=O)O	4.6	i	.	.
COc1ccc(Cl)cc1N1C(=O)CC(Sc2ccccc2N)C1=O (configuration not stated)	.	i	.	.
COc1ccccc1N1CCN(C(=O)C2CCC(CNS(=O)(=O)c3ccc(NC(C)=O)cc3)CC2)CC1 (configuration not stated)	.	i	.	.
Cc1cc(C)c(NC(=O)c2ccoc2C)c(C)c1	6.1*	i	i	i	CHO-K1 ctr=-3;KCNQ1 pot spec=-3;KCNQ2 pot confirm=9.5*;Kir21 spec=-16;KCNQ2 W236L pot=i
O=C(NC(=S)N(Cc1ccccc1)Cc1ccccc1)c1ccccc1F	11*	i	i	218%*	CHO-K1 ctr=110*;KCNQ1 pot spec=-1;KCNQ2 pot confirm=22*;Kir21 spec=-40;KCNQ2 W236L pot=i
COc1ccc(OC)c(NC(=O)C(=O)NNC(=O)COc2ccc(Br)cc2C)c1	17*	i	i	350%*	CHO-K1 ctr=-8;KCNQ1 pot spec=12*;KCNQ2 pot confirm=68*;Kir21 spec=-15;KCNQ2 W236L pot=i
Cc1cc(Cl)c(S(=O)(=O)N2CCN(c3ccccn3)CC2)cc1OCC(N)=O	1.6	i	.	.
